This is a sample that favours compounds with a hit; in the whole collection about 4.3% have one here.
D3 ag = qHTS of D3 Dopamine Receptor Agonist: qHTS; 0.58% of 410,000 active; D(3) dopamine receptor (Homo sapiens), P35462; D3R DiscoveRx beta-arrestin cells, luminescence, 90 min; AID 652048, 2013; max activation, %; in the data active means max activation above about 30%; further: 0% is about no effect
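Agonist-mode cell screen: cells plated at 1500/well and incubated overnight at 37 °C, then exposed to library compounds for 90 min at 37 °C. Detection reagent was added for 30–60 min at room temperature, and luminescence was read.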
GLP1R inv ag = qHTS of GLP-1 Receptor Inverse Agonists (Inhibition Mode). AID 624417, 2012. 1.6% of 410,000 active. HEK293 GLP-1R CRE-luciferase, luminescence, 24 h; GLP-1R form is constitutively active. Potency, µM (series often up to 38.3 µM), inactives show at the top dose activity change, negative = inhibition, actives largely listed as inhibitors. Glucagon-like peptide 1 receptor (Homo sapiens), P43220; further: potency means the concentration at half of the fitted maximal effect; on the % scale 0 is the no-effect control and ±100 the full control effect; nearly all actives have a fitted effect of over 55% in size
Target sequence (P43220 whole entry, looked up): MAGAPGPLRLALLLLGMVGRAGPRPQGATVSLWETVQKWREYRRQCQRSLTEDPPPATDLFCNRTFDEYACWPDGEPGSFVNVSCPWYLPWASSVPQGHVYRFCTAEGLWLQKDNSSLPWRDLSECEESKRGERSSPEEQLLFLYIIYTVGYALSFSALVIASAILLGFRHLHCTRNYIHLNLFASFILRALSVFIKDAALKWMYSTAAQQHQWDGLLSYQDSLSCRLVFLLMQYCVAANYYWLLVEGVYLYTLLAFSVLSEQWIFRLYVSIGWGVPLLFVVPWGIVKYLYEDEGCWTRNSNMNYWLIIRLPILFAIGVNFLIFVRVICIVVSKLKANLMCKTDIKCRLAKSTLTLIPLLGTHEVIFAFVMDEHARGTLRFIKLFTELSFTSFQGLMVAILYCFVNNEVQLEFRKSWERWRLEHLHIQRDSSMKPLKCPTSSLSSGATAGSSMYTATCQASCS
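Stable HEK293 clone (constitutively active GLP-1R + cAMP-response luciferase); 200 cells/uL plated, 12 h pre-culture, compound 24 hr, 37 deg C/5% CO2; detection reagent 12 min RT; luminescence.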
GLP-1R agonist = qHTS of GLP-1 Receptor Agonists; Glucagon-like peptide 1 receptor (Homo sapiens), P43220; HEK293 GLP-1R CRE-luciferase, luminescence, 4-6 h; cells express a hypersensitive GLP-1R form; Potency, µM (titrated, usually from 45.6 µM), inactives show top-dose activation, hits mostly activators; 0.007% of 380,000 active; AID 624172, 2012; further: potency means the concentration at half of the fitted maximal effect; % of control where 0% means no effect
D3 antag = qHTS of D3 Dopamine Receptor Antagonist: qHTS | D(3) dopamine receptor (Homo sapiens), P35462 | D3R cells, DiscoveRx beta-arrestin luminescence, antagonist mode; stronger effect = lower value | max response, negative = inhibition, % | 2.5% of 360,000 active; in the data active means max response below about -50%; inconclusive means no clear call, values can overlap the other calls; further: on the % scale 0 is the no-effect control and ±100 the full control effect
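Cells expressing the human receptor were seeded at 1500 cells/well, incubated overnight at 37 degrees C in 5% CO2, then exposed to library compounds with dopamine controls for 90 minutes at 37 degrees C before luminescent detection.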
Starred values were filed as active, the others as inactive; ? = inconclusive; . = not tested or not shown. Unless noted, the call rests on the fitted dose curve; in most records, active means well fitted curve in the direction sought with a large enough effect; inconclusive means small, poorly fitted or top-dose-only effect, or another doubt; inactive means no such curve, though single readings can be large; an effect the other way counts as inactive or inconclusive.

SMILES	D3 ag	GLP1R inv ag	GLP-1R agonist	D3 antag
CCN1CCN(CCCNC(=O)Cn2nc(C)n3c(cc4cc(C)ccc43)c2=O)CC1	-15	12%	.	.
Cc1cc2nc(-c3ccc[nH]c3=O)[nH]c2cc1C	-2	3.5µM*	16%	-17
COc1cc(C2c3[nH]c4ccccc4c3C[C@H]3C(=O)N(C4CC4)CC(=O)N23)ccc1OC(C)C (some centres undefined)	-7	-21%	30%	0
COC(=O)Cc1ccc(NC(=S)N2CCN(c3ccc(OC)cc3)CC2)cc1	4	-25%	-16%	6
c1cc2c(cc1CN1CCN(C3CCCCCC3)CC1)OCO2	-16	-3%	-1%	-51*
COC(=O)CSC1=C(C#N)C(=O)NC(c2ccccc2)S1 (centres undefined)	-2	2%	1%	-74*
CCN(CC)S(=O)(=O)c1ccc(C(=O)Nc2nnc(C(C)C)s2)cc1	-3	5%	-1%	-69*
O=C(Nc1ccc(Cl)c(C(F)(F)F)c1)C(Cc1ccccc1)NS(=O)(=O)c1ccc(Br)s1 (centres undefined)	-2	-20%	.	.
CCCN(CCC)C(=O)Cn1c(=O)n(-c2cccc(OC)c2)c(=O)c2c3c(sc21)CCCC3	3	10%	.	.
CCC1CN(C(=O)Nc2cccc3c2CCCC3)c2cc(Cl)ccc2O1 (centres undefined)	1	10µM*	.	.
Cc1cccc(NC(=O)c2sc3cccc(Cl)c3c2Cl)c1	-9	17%	.	.
COc1ccccc1N1CCN(C(=O)c2cnc(N3CCCCC3)c3ccccc23)CC1	-9	3.5µM*	.	.
CCOP(=O)(OCC)C(NC(=O)Nc1cccc(Cl)c1)c1ccccc1 (centres undefined)	-1	7.9µM*	3%	2
CCOc1cc(/C=N/NC(=O)c2cc(-c3cccc(OC)c3)nc3ccccc23)ccc1O	35*	-12%	9%	96
COc1cccc(C(=O)Nc2ccccc2OCc2cc(=O)n3cc(C)ccc3n2)c1	2	-5%	.	.
O=C1/C(=C\c2cccnc2)SC(=S)N1c1ccc(F)cc1	4	9%	-5%	-8
CCC(=O)N(Cc1cc(=O)[nH]c2ccccc12)c1ccccc1	-10	-2%	17%	-8
C/C(=C\C(=O)c1ccc(Br)cc1)NNC(=O)c1ccccc1	5	?	-3%	2
CN1CCN(c2ccc3c(c2)C2CC3CCN2C(=O)OCc2ccccc2)CC1 (centres undefined)	-64	10µM*	30%	?
O=C(Cn1nc(-c2ccccc2)nc(Cc2ccccc2)c1=O)Nc1ccccc1	11	4%	.	.
COC(=O)C1(C)CCCC2(C)C3CCC(C(C)C)C(CO)C3C(CO)CC12 (centres undefined)	7	10µM*	0%	-11
O=S(=O)(c1ccc(OCC(O)CN2CCN(c3ccccc3)CC2)cc1)N1CCOCC1 (centres undefined)	43*	19%	0%	0
CC(C)c1ccc(/C=C(\c2nc3ccccc3[nH]2)S(=O)(=O)c2ccccc2)cc1	-11	?	-20%	-73*
O=C(NCc1nnc(SCc2ccc(F)cc2)n1-c1ccccc1)C12CC3CC(CC(C3)C1)C2	0	?	0%	-51*
CCc1nn(CC(=O)NCc2cccc(OC)c2OC)c(=O)c2cc3occc3n12	-12	6%	.	.
SMILES	D3 ag	GLP1R inv ag	GLP-1R agonist	D3 antag
O=C(CCC(=O)Nc1ccc(F)cc1)N/N=C/c1ccc(O)cc1O	1	?	4%	3
Cc1cccnc1C(NC(=O)C1CCN(Cc2cn(C)c3ccccc23)CC1)c1ccc(Cl)cc1 (centres undefined)	-23	?	-2%	-65*
CC(=O)N1CCc2cc(S(=O)(=O)N3c4ccccc4CC3C)ccc21 (centres undefined)	-9	-6%	0%	-51*
O=C(CO/N=C/c1ccccc1)N1c2ccccc2Oc2ccccc21	2	8.9µM*	-1%	10
O=C(Nc1ccncc1)c1cc(-c2cccc(Br)c2)nc2ccccc12	31*	?	-19%	48
CCc1ccc(OCC(=O)N(C)C2CCS(=O)(=O)C2)cc1 (centres undefined)	-3	3%	2%	-21
O=C(/C=C/c1ccccc1)NC(NC(=S)Nc1cccc(O)c1)C(Cl)(Cl)Cl (centres undefined)	-12	?	-41%	-62*
Cc1sc2nc(SCCN(C)C)n(-c3ccccc3)c(=O)c2c1-c1ccc(F)cc1	-15	?	17%	-69*
O=C(CN1CCN(S(=O)(=O)c2cc(Cl)ccc2Cl)CC1)Nc1cccc(F)c1	-3	?	7%	.
CCCCn1c(=O)c2oc3ccccc3c2n(Cc2cccc(C)c2)c1=O	12	6%	.	.
COc1cc(C(=O)Oc2ccc(/C=N/NC(=O)c3ccncc3)cc2)cc(OC)c1OC	12	17%	-3%	52
Cc1nc2sccn2c(=O)c1S(=O)(=O)NCc1ccc(F)cc1	5	16%	.	.
COC(=O)c1ccc(NC(=O)C(c2ccccc2)N2Cc3ccccc3C2=O)cc1 (centres undefined)	-15	-18%	.	.
CCCC(=O)N1c2nc(C(C)C)nn2C2(CCCCC2)[C@@H]2CCCC[C@@H]21	-4	0%	.	.
C=CCn1c(C(C)NC(=O)C(C)(C)C)nc2ccccc21 (centres undefined)	16	?	-2%	-52*
COc1cccc(CNC(=O)CCC2CCCN(Cc3cc4ccccc4o3)C2)c1 (centres undefined)	-15	11µM*	9%	-71*
Cc1ccc(C(C)C)cc1OCC(=O)NC1CCCCCCC1	-5	11µM*	2%	-15
Cc1cccc(/C=C2\Sc3ccc(C(=O)N4CCCCC4)cc3N(C)C2=O)c1	-2	?	14%	-10
Cc1ccc(NC(=O)CNCC(c2ccccc2)N(C)C)cc1F (centres undefined)	-12	-24%	-1%	-28
C=CCOC(=O)C(C#N)c1nc2ccccc2nc1N1CCC(C(=O)OCC)CC1 (centres undefined)	1	6.3µM*	8%	0
CCOC(=O)c1cccc(NC(=O)C(C)n2nc(C)c3c(C)n(-c4ccccc4)nc3c2=O)c1 (centres undefined)	1	?	.	.
C=C(C)COc1cc2oc(=O)c(CC(=O)N3C[C@H]4C[C@@H](C3)c3cccc(=O)n3C4)c(C)c2cc1Cl	33*	-23%	8%	-21

High-throughput results from PubChem.
